Measurements as given in the supplement of paper PMC10849652.
Targets with a hit are over-represented here; the source holds about 7,900 in all. About 0.6% of all pairs of compound and target were hits.

Experiments:
Experiment in all cases: log2 fold change, soluble protein after heating vs DMSO (PISA); higher = thermal stabilisation; K562 cells, 10 uM, 30 min; active = over 0.2 and 3.5 SD of the protein, either way, in both replicates (recomputed)
[1] = compound: NC(=O)Nc1cc(-c2cccc(F)c2)sc1C(=O)N[C@H]1CCCNC1
How it was run: (§1)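 Values are thermal stability changes relative to control samples and are taken from duplicates. They are stated as log2 fold changes. Before quantification by TMTpro 16plex LC-MS/MS with equalised channel sums, K562 cells at 2×10^6 cells/mL were treated with 10 μM compound for 30 min, heated in aliquots for 3 min across 48°C-58°C, pooled, extracted in PBS with 0.5% NP-40 at 4°C, and centrifuged at 21,000xg for 90 min to give the soluble supernatant.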

[2] = compound: NC(=O)c1cnc(N[C@@H]2CCCC[C@@H]2N)nc1Nc1cccc(-n2nccn2)c1
How it was run: as §1

[3] = compound: NC1(c2ccc(-c3nc4ccn5c(=O)[nH]nc5c4cc3-c3ccccc3)cc2)CCC1
How it was run: as §1

[4] = compound: NCC(=O)Nc1ccc(-n2nc(C(F)(F)F)cc2-c2ccc3c(ccc4ccccc43)c2)cc1
How it was run: as §1

[5] = compound: Nc1ccccc1NC(=O)c1ccc(CNC(=O)OCc2cccnc2)cc1 [entinostat]
How it was run: as §1

[6] = compound: O=C(CCCCCCC(=O)Nc1ccccc1)NO [vorinostat]
How it was run: as §1

[7] = compound: O=C(CCCCCCNC(=O)c1cnc(N(c2ccccc2)c2ccccc2Cl)nc1)NO [citarinostat]
How it was run: as §1

[8] = compound: O=C(O)c1ccc2c(c1)nc(Nc1cccc(Cl)c1)c1ccncc12 [silmitasertib]
How it was run: as §1

[9] = compound: O=C1NC(=O)C(c2cnc3ccccn23)=C1c1cn2c3c(cc(F)cc13)CN(C(=O)N1CCCCC1)CC2
How it was run: as §1

[10] = compound: c1cc(OCCN2CCCCC2)cc(-c2n[nH]c3ccc(-c4nnc[nH]4)cc23)c1
How it was run: as §1

Measured: log2 fold change

CUX1 isoform 3 (UniProt P39880)
inactive: [1] -0.016 | [2] -0.006 | [3] -0.034 | [4] -0.076 | [5] -0.028 | [6] 0.034 | [7] 0.019 | [8] 0.046 | [9] -0.022 | [10] -0.004

FAM117A (UniProt Q9C073)
active: [8] -0.422 | [10] -0.251
inactive: [1] -0.135 | [2] 0 | [3] -0.05 | [4] -0.03 | [5] 0.046 | [6] -0.011 | [7] 0.043 | [9] 0.038

DIP2A (UniProt Q14689)
inactive: [1] -0.056 | [2] 0.007 | [3] -0.356 | [4] 0.017 | [5] 0.002 | [6] 0.031 | [7] 0.043 | [8] 0.1 | [9] -0.016 | [10] 0.004

ESYT1 isoform 2 (UniProt Q9BSJ8)
inactive: [1] 0.062 | [2] 0.004 | [3] -0.004 | [4] -0.044 | [5] 0.086 | [6] 0.122 | [7] 0.033 | [8] 0.041 | [9] 0.187 | [10] -0.048

ESS2 (UniProt Q96DF8)
inactive: [1] 0.036 | [2] 0.048 | [3] -0.078 | [4] 0.069 | [5] -0.027 | [6] -0.012 | [7] 0.014 | [8] 0.04 | [9] 0.033 | [10] -0.017

EDC4 (UniProt Q6P2E9)
inactive: [1] -0.06 | [2] -0.024 | [3] -0.026 | [4] -0.082 | [5] 0.026 | [6] -0.023 | [7] 0.035 | [8] -0.05 | [9] -0.066
active: [10] -0.253

EIF4E isoform 2 (UniProt P06730)
inactive: [1] 0.005 | [2] 0.226 | [3] 0.059 | [4] 0.126 | [5] -0.073 | [6] -0.01 | [7] -0.026 | [8] 0.102 | [9] -0.044 | [10] 0.141

CYBA (UniProt P13498)
inactive: [1] -0.028 | [2] -0.141 | [3] -0.044 | [4] -0.13 | [5] -0.004 | [6] 0.018 | [7] -0.01 | [8] 0 | [9] -0.01 | [10] -0.041

DDX46 (UniProt Q7L014)
Sequence of UniProt Q7L014 (Q7L014 whole entry, looked up): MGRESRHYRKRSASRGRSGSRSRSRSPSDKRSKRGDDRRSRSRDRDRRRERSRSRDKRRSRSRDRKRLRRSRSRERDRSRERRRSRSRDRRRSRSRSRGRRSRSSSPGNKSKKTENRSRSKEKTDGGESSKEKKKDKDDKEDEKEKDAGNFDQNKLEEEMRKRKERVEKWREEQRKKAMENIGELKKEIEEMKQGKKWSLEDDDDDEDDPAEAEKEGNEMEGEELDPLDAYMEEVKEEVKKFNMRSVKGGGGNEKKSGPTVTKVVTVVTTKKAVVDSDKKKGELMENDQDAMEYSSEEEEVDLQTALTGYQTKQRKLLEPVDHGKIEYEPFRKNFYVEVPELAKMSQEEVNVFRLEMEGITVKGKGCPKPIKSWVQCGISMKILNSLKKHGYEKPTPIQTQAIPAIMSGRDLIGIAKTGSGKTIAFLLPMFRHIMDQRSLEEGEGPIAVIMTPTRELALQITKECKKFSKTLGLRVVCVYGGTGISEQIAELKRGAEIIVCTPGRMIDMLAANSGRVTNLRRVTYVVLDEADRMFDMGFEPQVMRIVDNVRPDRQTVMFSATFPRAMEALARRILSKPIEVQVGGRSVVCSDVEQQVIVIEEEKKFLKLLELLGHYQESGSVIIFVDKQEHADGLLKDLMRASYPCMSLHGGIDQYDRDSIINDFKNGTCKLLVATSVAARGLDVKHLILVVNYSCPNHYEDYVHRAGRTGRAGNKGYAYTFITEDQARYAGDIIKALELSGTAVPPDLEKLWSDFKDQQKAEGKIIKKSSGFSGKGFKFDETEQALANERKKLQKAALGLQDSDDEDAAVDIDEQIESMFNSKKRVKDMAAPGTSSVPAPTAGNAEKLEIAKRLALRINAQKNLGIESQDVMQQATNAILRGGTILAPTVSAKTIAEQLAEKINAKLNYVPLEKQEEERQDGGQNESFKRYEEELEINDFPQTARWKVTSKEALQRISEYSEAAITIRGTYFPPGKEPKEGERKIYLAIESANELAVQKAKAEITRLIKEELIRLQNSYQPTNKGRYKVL
inactive: [1] -0.185 | [2] -0.087 | [3] -0.178 | [4] -0.197 | [5] 0.095 | [6] 0 | [7] 0.103 | [8] 0.018 | [9] -0.243 | [10] 0.084

DHFR (UniProt P00374)
inactive: [1] 0.095 | [2] 0.209 | [4] -0.139 | [5] -0.02 | [6] 0.082 | [7] 0.042 | [9] 0.072 | [10] -0.048
active: [3] 0.849 | [8] 0.57

EED, A0A5F9ZI63
inactive: [1] 0.03 | [2] 0.053 | [3] 0.037 | [4] -0.029 | [5] -0.039 | [6] 0.021 | [7] 0.098 | [8] 0.078 | [9] 0.065 | [10] -0.078

DOCK8 (UniProt Q8NF50)
Sequence of UniProt Q8NF50 (Q8NF50 whole entry, looked up): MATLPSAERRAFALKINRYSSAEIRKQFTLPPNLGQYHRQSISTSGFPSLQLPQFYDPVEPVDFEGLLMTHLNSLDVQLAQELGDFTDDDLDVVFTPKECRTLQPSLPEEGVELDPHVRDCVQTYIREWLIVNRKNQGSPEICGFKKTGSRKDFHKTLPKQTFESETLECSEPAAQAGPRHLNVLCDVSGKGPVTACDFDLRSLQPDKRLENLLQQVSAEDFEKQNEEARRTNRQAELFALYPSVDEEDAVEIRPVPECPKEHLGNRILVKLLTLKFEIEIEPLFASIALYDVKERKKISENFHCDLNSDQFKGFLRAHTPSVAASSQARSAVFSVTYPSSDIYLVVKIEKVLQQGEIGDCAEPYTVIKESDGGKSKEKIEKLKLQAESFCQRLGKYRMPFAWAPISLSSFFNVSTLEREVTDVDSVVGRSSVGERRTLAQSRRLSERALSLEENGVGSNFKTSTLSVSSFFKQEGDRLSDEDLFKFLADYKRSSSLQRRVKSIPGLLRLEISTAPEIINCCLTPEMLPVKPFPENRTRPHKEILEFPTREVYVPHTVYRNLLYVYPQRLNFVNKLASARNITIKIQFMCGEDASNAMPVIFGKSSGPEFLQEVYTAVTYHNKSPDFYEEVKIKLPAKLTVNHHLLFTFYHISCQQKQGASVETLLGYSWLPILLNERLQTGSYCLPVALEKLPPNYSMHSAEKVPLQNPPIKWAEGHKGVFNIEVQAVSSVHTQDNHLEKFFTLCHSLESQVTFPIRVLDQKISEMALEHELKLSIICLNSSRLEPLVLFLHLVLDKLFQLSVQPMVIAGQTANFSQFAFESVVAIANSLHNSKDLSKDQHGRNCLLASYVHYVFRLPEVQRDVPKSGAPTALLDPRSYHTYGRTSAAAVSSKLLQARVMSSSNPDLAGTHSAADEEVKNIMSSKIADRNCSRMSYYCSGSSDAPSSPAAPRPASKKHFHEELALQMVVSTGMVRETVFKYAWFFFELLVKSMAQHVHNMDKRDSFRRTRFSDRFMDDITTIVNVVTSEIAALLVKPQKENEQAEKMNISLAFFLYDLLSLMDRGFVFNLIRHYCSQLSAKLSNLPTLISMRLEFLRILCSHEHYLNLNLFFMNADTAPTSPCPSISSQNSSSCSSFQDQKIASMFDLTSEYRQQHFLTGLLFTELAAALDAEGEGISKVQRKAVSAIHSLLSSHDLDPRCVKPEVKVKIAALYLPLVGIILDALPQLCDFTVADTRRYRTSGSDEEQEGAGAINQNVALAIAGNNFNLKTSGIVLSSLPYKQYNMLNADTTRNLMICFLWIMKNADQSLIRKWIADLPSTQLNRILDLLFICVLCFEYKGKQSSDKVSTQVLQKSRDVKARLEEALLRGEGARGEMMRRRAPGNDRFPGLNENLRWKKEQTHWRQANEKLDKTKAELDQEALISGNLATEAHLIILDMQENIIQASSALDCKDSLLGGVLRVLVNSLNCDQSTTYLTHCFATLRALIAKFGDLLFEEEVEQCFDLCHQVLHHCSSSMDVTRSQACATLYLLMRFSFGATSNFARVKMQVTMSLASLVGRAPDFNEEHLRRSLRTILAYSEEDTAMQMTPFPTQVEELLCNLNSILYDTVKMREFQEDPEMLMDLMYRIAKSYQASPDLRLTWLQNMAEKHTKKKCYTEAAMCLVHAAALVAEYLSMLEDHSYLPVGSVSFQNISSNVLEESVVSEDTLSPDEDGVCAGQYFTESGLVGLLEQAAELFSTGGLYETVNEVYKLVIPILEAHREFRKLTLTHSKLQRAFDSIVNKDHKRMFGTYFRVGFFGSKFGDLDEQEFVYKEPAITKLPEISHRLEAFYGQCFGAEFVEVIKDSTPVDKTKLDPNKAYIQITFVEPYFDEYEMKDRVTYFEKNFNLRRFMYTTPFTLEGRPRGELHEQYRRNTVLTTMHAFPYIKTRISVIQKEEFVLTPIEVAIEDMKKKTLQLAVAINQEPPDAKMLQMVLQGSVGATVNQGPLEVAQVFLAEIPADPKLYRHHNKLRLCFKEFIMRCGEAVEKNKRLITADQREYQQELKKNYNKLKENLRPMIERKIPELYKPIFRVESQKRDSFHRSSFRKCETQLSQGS
inactive: [1] -0.088 | [2] 0.073 | [3] 0.461 | [4] 0.036 | [5] 0.079 | [6] 0.031 | [7] 0.064 | [8] 0.254 | [9] -0.12 | [10] 0.07

EOGT (UniProt Q5NDL2)
inactive: [1] -0.008 | [2] -0.063 | [3] -0.045 | [4] -0.011 | [5] 0.031 | [6] -0.092 | [7] -0.016 | [8] 0.038 | [9] 0.009 | [10] -0.063

DHX16 (UniProt O60231)
inactive: [1] 0.005 | [2] 0.018 | [3] -0.021 | [4] -0.044 | [5] 0.013 | [6] 0.001 | [7] 0.049 | [8] -0.142 | [9] -0.012 | [10] -0.041

CTU1 (UniProt Q7Z7A3)
inactive: [1] 0.038 | [2] -0.015 | [3] -0.199 | [4] -0.142 | [5] 0.023 | [6] 0.075 | [7] 0.049 | [8] 0.021 | [9] 0 | [10] 0.008

DBT (UniProt P11182)
inactive: [1] -0.009 | [2] 0.003 | [3] 0.005 | [4] -0.021 | [5] -0.042 | [6] 0.006 | [7] -0.011 | [8] 0.027 | [9] 0.022 | [10] -0.093

EBNA1BP2 (UniProt Q99848)
inactive: [1] 0.05 | [2] 0.006 | [3] 0.195 | [4] 0.158 | [5] -0.029 | [6] 0.133 | [7] 0.041 | [8] 0.151 | [9] 0.352 | [10] -0.292

FAM83D (UniProt Q9H4H8)
inactive: [1] -0.031 | [2] -0.073 | [3] -0.072 | [4] 0.075 | [5] 0.008 | [6] 0.066 | [7] 0.115 | [8] 0.048 | [9] -0.058 | [10] 0.059

EIF4G1 isoform 8 (UniProt Q04637)
inactive: [1] -0.104 | [2] -0.273 | [3] -0.154 | [4] -0.106 | [5] 0.185 | [6] 0.116 | [7] 0.058 | [8] -0.045 | [9] 0.194 | [10] -0.269

DYRK1A isoform 2 (UniProt Q13627)
inactive: [2] -0.034 | [3] -0.115 | [4] -0.064 | [5] 0.028 | [6] 0.056 | [7] 0 | [9] -0.029
active: [1] -0.225 | [8] -0.292

CTSZ (UniProt Q9UBR2)
active: [3] -0.511
inactive: [1] -0.029 | [2] -0.005 | [4] 0.044 | [5] -0.023 | [6] 0.013 | [7] 0.019 | [8] 0.008 | [9] -0.047 | [10] 0.006

CYFIP1 (UniProt Q7L576)
Sequence of UniProt Q7L576 (Q7L576 whole entry, looked up): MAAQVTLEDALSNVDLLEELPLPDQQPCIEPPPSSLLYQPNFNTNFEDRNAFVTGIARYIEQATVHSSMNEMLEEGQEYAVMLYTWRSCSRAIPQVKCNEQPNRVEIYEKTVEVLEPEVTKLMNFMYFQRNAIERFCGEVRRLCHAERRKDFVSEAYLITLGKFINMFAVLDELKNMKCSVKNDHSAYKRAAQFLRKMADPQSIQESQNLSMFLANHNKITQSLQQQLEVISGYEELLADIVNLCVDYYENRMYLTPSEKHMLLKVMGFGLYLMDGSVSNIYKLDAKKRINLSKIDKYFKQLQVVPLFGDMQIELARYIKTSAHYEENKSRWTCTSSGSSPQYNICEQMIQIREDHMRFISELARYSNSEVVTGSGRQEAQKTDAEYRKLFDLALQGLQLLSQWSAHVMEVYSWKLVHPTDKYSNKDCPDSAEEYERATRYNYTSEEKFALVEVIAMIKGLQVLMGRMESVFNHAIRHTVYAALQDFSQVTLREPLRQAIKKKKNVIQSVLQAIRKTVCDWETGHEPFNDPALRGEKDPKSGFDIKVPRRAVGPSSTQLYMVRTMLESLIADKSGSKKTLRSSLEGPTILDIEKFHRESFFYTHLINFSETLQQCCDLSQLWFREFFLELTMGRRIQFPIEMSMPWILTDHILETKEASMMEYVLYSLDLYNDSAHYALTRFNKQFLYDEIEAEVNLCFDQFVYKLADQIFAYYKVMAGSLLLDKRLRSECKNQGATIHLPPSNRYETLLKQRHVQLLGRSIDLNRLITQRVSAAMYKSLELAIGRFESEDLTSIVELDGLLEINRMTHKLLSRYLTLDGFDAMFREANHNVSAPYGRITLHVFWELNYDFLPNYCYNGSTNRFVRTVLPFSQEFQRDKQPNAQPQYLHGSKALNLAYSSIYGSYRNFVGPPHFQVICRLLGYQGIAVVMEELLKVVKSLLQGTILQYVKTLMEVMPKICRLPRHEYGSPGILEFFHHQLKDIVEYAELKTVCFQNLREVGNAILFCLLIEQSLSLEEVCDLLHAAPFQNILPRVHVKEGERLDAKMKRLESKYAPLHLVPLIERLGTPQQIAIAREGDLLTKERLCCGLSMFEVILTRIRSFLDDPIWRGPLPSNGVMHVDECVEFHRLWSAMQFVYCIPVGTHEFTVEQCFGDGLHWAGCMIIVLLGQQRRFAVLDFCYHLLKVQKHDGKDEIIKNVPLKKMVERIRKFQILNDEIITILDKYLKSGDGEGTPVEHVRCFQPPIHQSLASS
inactive: [1] -0.088 | [2] -0.029 | [3] -0.143 | [4] 0.003 | [5] 0.02 | [6] -0.025 | [7] 0.031 | [8] 0.009 | [9] -0.039 | [10] -0.064

EXOC4 (UniProt Q96A65)
inactive: [1] 0.081 | [2] -0.216 | [3] -0.205 | [4] -0.051 | [5] 0.078 | [6] 0.174 | [7] 0.16 | [8] 0.091 | [9] 0.044 | [10] -0.094

FAAP100 (UniProt Q0VG06)
inactive: [1] 0.009 | [2] 0.039 | [3] -0.076 | [4] -0.031 | [5] -0.05 | [6] 0.048 | [7] -0.012 | [8] -0.051 | [9] 0.197 | [10] -0.053

DBNL isoform 3 (UniProt Q9UJU6)
inactive: [1] 0.021 | [2] -0.022 | [3] -0.109 | [4] -0.061 | [5] -0.003 | [6] -0.01 | [7] 0.063 | [8] 0.058 | [9] 0.012 | [10] 0.007

DMAC1 (UniProt Q96GE9)
inactive: [1] 0.136 | [2] 0.031 | [3] 0.015 | [4] -0.07 | [5] -0.004 | [6] 0.019 | [7] -0.003 | [8] -0.185 | [9] -0.427 | [10] 0.113

CWC27 (UniProt Q6UX04)
inactive: [1] -0.062 | [2] 0.016 | [3] -0.142 | [4] -0.103 | [5] 0.113 | [6] 0.062 | [7] 0.089 | [8] 0.062 | [9] -0.092 | [10] 0.026

DDX5 (UniProt P17844)
inactive: [1] -0.139 | [2] -0.032 | [3] -0.21 | [4] -0.135 | [5] 0.067 | [6] 0.073 | [7] 0.072 | [8] -0.088 | [9] -0.158 | [10] -0.039

DDX4 (UniProt Q9NQI0)
Sequence of UniProt Q9NQI0 (Q9NQI0 whole entry, looked up): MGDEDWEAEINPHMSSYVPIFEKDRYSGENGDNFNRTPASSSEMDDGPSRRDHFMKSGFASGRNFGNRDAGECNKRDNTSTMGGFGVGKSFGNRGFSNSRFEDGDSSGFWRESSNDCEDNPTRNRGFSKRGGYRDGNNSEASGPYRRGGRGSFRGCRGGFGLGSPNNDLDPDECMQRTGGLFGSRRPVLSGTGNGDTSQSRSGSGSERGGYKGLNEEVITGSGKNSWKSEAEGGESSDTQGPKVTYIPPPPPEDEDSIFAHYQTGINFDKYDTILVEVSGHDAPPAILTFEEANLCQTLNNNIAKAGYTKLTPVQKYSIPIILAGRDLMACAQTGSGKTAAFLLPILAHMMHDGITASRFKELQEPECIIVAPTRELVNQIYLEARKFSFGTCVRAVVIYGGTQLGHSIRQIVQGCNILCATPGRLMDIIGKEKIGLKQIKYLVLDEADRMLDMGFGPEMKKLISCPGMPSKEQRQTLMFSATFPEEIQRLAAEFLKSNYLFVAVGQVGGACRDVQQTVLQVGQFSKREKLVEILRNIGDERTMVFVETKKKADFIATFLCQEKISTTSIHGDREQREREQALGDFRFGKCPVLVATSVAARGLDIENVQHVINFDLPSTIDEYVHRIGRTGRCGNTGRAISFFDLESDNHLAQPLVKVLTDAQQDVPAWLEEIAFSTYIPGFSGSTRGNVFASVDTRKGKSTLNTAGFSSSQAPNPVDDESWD
active: [1] -1.13
inactive: [2] 0.01 | [3] 0.297 | [4] -0.35 | [5] -0.405 | [6] -0.253 | [7] -0.146 | [8] 0.171 | [9] -0.273 | [10] -0.194

CUEDC2 (UniProt Q9H467)
inactive: [1] 0 | [2] -0.105 | [3] -0.043 | [4] -0.056 | [5] -0.009 | [6] -0.039 | [7] 0.096 | [8] 0.008 | [9] -0.055 | [10] 0.002
